A selection: hits, their analogues and other compounds. The true share with any hit is near 11%.
HP1b binding inh = HP1-beta chromodomain-methylated histone interaction inhibition; P83916; Potency, µM (top dose mostly 114 µM), hits mostly inhibitors; AlphaScreen HP1-beta / biotin-H3K9me3 peptide binding; 390,000 tested, 0.56% active; AID 540317; further: nearly all actives have a fitted effect of over 70% in size
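AlphaScreen: HP1-beta (50 nM) preformed 30 min with biotin-H3(1-18)K9me3 peptide (50 nM) in PBS pH 7.4, 0.01% Tween-20. Compound added for 30 min at RT, then streptavidin donor/nickel chelate acceptor beads (10 ug/mL) for 30 min.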
BAZ2B block = blocks human BAZ2B. Q9UIF8. AlphaScreen BAZ2B-H3K14Ac peptide displacement. Potency, µM (series often up to 114 µM), usual class: inhibitors. 360,000 tested, 4.4% active. AID 504333; further: nearly all actives have a fitted effect of over 60% in size
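In this displacement format the biotinylated H3(5-23) peptide acetylated at Lys14 serves as ligand at 50 nM, with BAZ2B at 50 nM in PBS pH 7.4 containing 0.01% Tween-20. Donor and acceptor beads are 10 ug/mL final.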
JMJD2A Tudor inh = inhibitors of human JMJD2A Tudor domain. O75164. AlphaScreen JMJD2A-Tudor / H3K4me3 peptide binding. Potency, µM (highest dose often 114 µM), actives largely listed as inhibitors. 390,000 tested, 4.4% active. AID 504339; further: nearly all actives have a fitted effect of over 50% in size
G9a inh = blocks human histone lysine methyltransferase G9a; 350,000 tested, 8.8% active; G9a H3K9 monomethylation, AlphaScreen, 2 h; Q96KQ7; Potency, µM (titrated, usually from 102 µM), hits mostly inhibitors; further: nearly all actives have a fitted effect of over 75% in size
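G9a (20 nM) preincubated 15 min RT with compounds, then 500 nM biotinylated H3K9 peptide and 20 uM SAM added; 2 h RT reaction. Monomethyl-H3K9 product detected by AlphaScreen with anti-H3K9me1 antibody, streptavidin donor and anti-rabbit IgG acceptor beads.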
VDR inh = blocks the human vitamin D receptor. P11473. 400,000 tested, 0.93% active. VDR-SRC2-3 peptide fluorescence polarization, 2 h. Potency, µM, actives largely listed as inhibitors
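Inhibition of the VDR/SRC2-3 peptide interaction is quantified by fluorescence polarization. Compounds (23 nl, pintool) incubate with the reagents for 2 hours at ambient room temperature.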
PLK1 PBD inh = inhibitors of human PLK1 polo-box domain binding. P53350. Plk1 PBD binding of FITC phosphopeptide, fluorescence polarization. Potency, µM, actives largely listed as inhibitors. 360,000 tested, 2.8% active. AID 720504; further: series mostly up to about 57 µM; nearly all actives have a fitted effect of over 65% in size
A number is an active result; i = inactive; ? = inconclusive; nt = no result shown; [ ] = dose if it differs, or a comment. The call rests on the fitted dose curve; in most records, active means well fitted curve in the direction sought with a large enough effect; inconclusive means small, poorly fitted or top-dose-only effect, or another doubt; inactive means no such curve, though single readings can be large; an effect the other way counts as inactive or inconclusive.

SMILES | HP1b binding inh | BAZ2B block | JMJD2A Tudor inh | G9a inh | VDR inh | PLK1 PBD inh
COCc1cc(C)nc(N/N=C/c2ccc(-c3ccc(C(=O)O)c(Cl)c3)o2)c1C#N | nt | 79.4µM | nt | 11.2µM | nt | nt
CC(C)[C@H](NC(=O)[C@H](CC(=O)O)NC(=O)CNC(=O)[C@@H](N)CCCN=C(N)N)C(=O)O | nt | nt | nt | nt | i | nt
CCOc1ccc(-n2c(Cc3cc(=O)[nH]c(=O)[nH]3)nnc2SC(C)C)cc1 | i | i | i | i | i | i
CCOC(=O)C1=C(O)c2ccccc2C(=O)/C1=C\c1ccc(C)cc1 | 35µM | 20µM | 40µM | 2.5µM | ? | 0.67µM
COc1cc(OC)cc(C(=O)OCC(=O)NCc2ccco2)c1 | i | 50µM | ? | ? | i | i
Cc1ccc(-n2c3nc(=O)[nH]c(=O)c-3cc3cc([N+](=O)[O-])ccc32)cc1C | i | i | i | 44.7µM | ? | 8.44µM
CNc1nc(-c2ccccc2C)nc2ccccc12 | nt | nt | nt | i[0.501 µM] | 45µM | nt
COc1ccc(S(=O)(=O)Nc2cccc3c2O[C@H](CN(C)C(=O)Nc2ccc4c(c2)OCO4)[C@@H](C)CN([C@H](C)CO)C3=O)cc1 | i | nt | i | nt | i | i
Cc1ccc2cc(CN(CCN3CCOCC3)Cc3nnnn3Cc3ccco3)c(=O)[nH]c2c1C | i | i | i | 56µM | i | i
Cc1cc(C)n(-c2nnc(NC34CC5CC(CC(C5)C3)C4)nn2)n1 | ? | 31.6µM | 25.1µM | 22.4µM | ? | ?
COc1ccc(-c2nc3cnc(N4CCN(C)CC4)nc3n(CCC#N)c2=O)cc1 | nt | nt | nt | i[12.7 µM] | i | nt
CCCCC(=O)Nc1ccc2nc(SCC(=O)N3CCc4ccccc43)sc2c1 | i | i | i | i | i | nt
COc1ccc2nc(N=NC3=C(O)CC(C)(C)CC3=O)sc2c1 | ? | 40µM | ? | ? | i | i
COC(=O)C1=C(C)N(Cc2ccc(C)cc2)C(=O)/C1=C\c1ccc(O)c(OC)c1 | 22.4µM | 50.1µM | 25.1µM | i[2.33 µM] | ? | i
O=C(NN=Cc1ccccc1C(=O)O)C(=O)NN=Cc1ccccc1C(=O)O | i | nt | 50µM | nt | i | i
COc1ccc(N=C2C(=Nc3ccc(OC)cc3)N(c3ccc(OC)cc3)C(=S)N2c2ccccc2)cc1 | ? | 2µM | ? | ? | i | i
COc1cc(/C=C2\SC(=O)NC2=O)ccc1OCC(=O)N1CCOCC1 | i | nt | i | nt | i | i
COc1ccc(C(=O)O)cc1COc1ccc(NC(C)=O)cc1 | nt | nt | i | nt | nt | nt
CCNC(=S)N(Cc1ccco1)Cc1cc2cc(OCC)ccc2[nH]c1=O | i | ? | i | 44.7µM | ? | i
COc1ccc(/C=N/Nc2ccccc2C(=O)O)cc1Cn1cc([N+](=O)[O-])cn1 | i | 50µM | ? | 22µM | i | i
CCCc1nc2nc(C)c(NS(=O)(=O)c3ccc4c(c3)CCCC4)c(=O)n2[nH]1 | i | i | i | i | i | i
O=C(Cn1cc([N+](=O)[O-])cn1)Nc1ccc(Cn2cc(Br)cn2)cc1 | i | i | i | 2.2µM | i | i
O=C(CN(Cc1ccco1)C(=O)c1cc(=O)[nH]c2ccccc12)Nc1ccccc1Br | i | i | i | i | i | i
Cc1cccc(OCCOc2ccccc2C=C(C#N)C#N)c1 | i | i | i | i | 50.1µM | i
Cc1csc(=Nc2cccnc2)n1CC1CCCCC1 | i | 45µM | i | ? | i | i
SMILES | HP1b binding inh | BAZ2B block | JMJD2A Tudor inh | G9a inh | VDR inh | PLK1 PBD inh
COc1cc(CN2CCN(C(=O)c3cccc4ccccc34)CC2)cc(OC)c1OC | ? | 56µM | 20µM | 20µM | i | i
Cc1[nH]cnc1CSCCN | i | ? | 1µM | ? | i | i
CNC(=O)CCn1nc(-c2ccc(C)cc2)c2ccccc2c1=O | i | i | i | i | i | i
COc1cccc(NC(=O)C(=O)N/N=C(\C)CC(=O)Nc2ccc(NC(C)=O)cc2)c1 | i | i | i | 71µM | i | i
COCCn1c(SC2CCCCC2=O)nnc1-c1ccncc1 (stereo not given) | i | i | ? | i | ? | ?
CCOC(=O)C(NCc1ccc(F)cc1)(NC(=O)c1ccccc1)C(F)(F)F (stereo not given) | i | i | i | i | i | i
CC(C)c1nnc(NC(=O)CS(=O)(=O)c2ccccc2)s1 | i | i | i | i | i | i

Compound activity: PubChem BioAssay, National Center for Advancing Translational Sciences (NCATS)
